Test results reported in PubChem BioAssay (NCI).
This is part of a sample that, as a whole, favours compounds with a hit. Of some 83,000 tested, about 20% had one in any assay.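 The test compound was applied at a single concentration to cells in 96-well plates for 48 hours, and percent growth was recorded.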 Unmarked numbers belong to inactive results. Active and inactive are the calls of the source. Rule for the calls: active = growth percent below 10; inactive = the rest.

Assays:
Assay in all cases: NCI-60 one-dose screen, 48 h (100 = growth as untreated, 0 = no growth, -100 = all killed)
Details in all cases: 10 µM unless noted
[1] = system: DU-145 prostate
[2] = system: K-562 leukemia
[3] = system: MALME-3M melanoma
[4] = system: MDA-MB-231 breast
[5] = system: RXF 393 renal
[6] = system: SF-268 CNS
[7] = system: SF-295 CNS
[8] = system: SF-539 CNS
[9] = system: UACC-257 melanoma
[10] = system: M14 melanoma
[11] = system: HCT-15 colon
[12] = system: HT29 colon
[13] = system: SNB-75 CNS
[14] = system: SNB-19 CNS
[15] = system: U251 CNS
[16] = system: PC-3 prostate
[17] = system: SK-MEL-5 melanoma
[18] = system: UACC-62 melanoma
[19] = system: LOX IMVI melanoma
[20] = system: SK-MEL-28 melanoma

SMILES	growth [1]	growth [2]	growth [3]	growth [4]	growth [5]	growth [6]	growth [7]	growth [8]	growth [9]	growth [10]	growth [11]	growth [12]	growth [13]	growth [14]	growth [15]	growth [16]	growth [17]	growth [18]	growth [19]	growth [20]
O=C(Nc1ncc(Cc2ccccc2Cl)s1)c1ccc2c(c1)OCCO2	9.81% (active)	8.27% (active)	56.6%	23.5%	9.52% (active)	41.2%	11.7%	-8.75% (active)	53.1%	10.3%	10.4%	6.05% (active)	3.37% (active)	36%	14.7%	23.4%	-25.1% (active)	27.9%	23.6%	76.3%
CCOC(=O)c1c(NC(=S)Nc2ccc([N+](=O)[O-])cc2)sc2c1CCCCC2	89.8%	81.1%	72.7%	79.7%	85.6%	89%	87.2%	92%	70.4%	93.7%	66.6%	105%	86.6%	82.2%	76.6%	43.6%	42.6%	47.8%	84.4%	85.5%
Cc1cc2c(c(C)n1)CN(C(=O)Nc1nc(-c3cncs3)ccc1N)C2	107%	101%	96.7%	113%	111%	101%	99.5%	86.5%	103%	104%	102%	91%	90.3%	99.5%	86.9%	104%	105%	91.9%	111%	105%
Nc1nc(=O)n([C@H]2CC=C(CO)O2)cc1F	107%	96.5%	97.9%	101%	99.3%	99.3%	102%	107%	95.4%	105%	101%	91.9%	102%	96.3%	95%	92.1%	100%	92.4%	92.5%	105%
CN(C)C(=O)OCc1ccc2c(Cl)cc(Cl)c(O)c2n1	39.7%	20%	46%	54.6%	67.6%	25.8%	34.5%	26.1%	48.5%	12.6%	22.8%	94%	48%	29.7%	18.5%	46.4%	27.4%	-4.4% (active)	15.9%	42.2%
COc1cc(OCc2cccc(-c3ccc4c(c3)OCCO4)c2C)cc(OC)c1C=O	77.8%	29.9%	58.9%	64.8%	74.2%	70.3%	72.1%	77.9%	42.3%	59.2%	60.1%	67.6%	81.2%	72.7%	85.6%	65.5%	-9.95% (active)	38%	58.7%	67.1%
CC(C)(C#N)c1cc(C(=O)Nc2cc(Nc3ncccc3-c3ncnc4nc[nH]c34)ccc2F)cc(C(F)(F)F)c1	66%	5.56% (active)	2.06% (active)	18.3%	91.7%	66.2%	74.5%	32.1%	12%	6.18% (active)	54%	20.7%	37%	71.2%	59.7%	63.9%	24.4%	3.16% (active)	-9.46% (active)	10.4%
c1ccc2c(-c3cnn4cc(-c5ccc(N6CCNCC6)cc5)cnc34)ccnc2c1	-83.4% (active)	-23.6% (active)	-89.5% (active)	-67.8% (active)	-77.5% (active)	-62.3% (active)	-93.5% (active)	-95.4% (active)	-72.1% (active)	-81.9% (active)	-55.6% (active)	-76.9% (active)	-96.9% (active)	-57.8% (active)	-79% (active)	-12% (active)	-84.7% (active)	-84.2% (active)	-85.8% (active)	-90.7% (active)
O=C(CSc1nc(-c2ccccc2)cn1-c1ccc(Cl)cc1)c1ccc([N+](=O)[O-])cc1	93.2%	76.7%	103%	81.8%	71.2%	-86.7% (active)	95.4%	92.4%	97.9%	82%	76.1%	56.1%	93.8%	90.8%	93.3%	73.2%	80.8%	66.2%	96.1%	89%
[2H]C([2H])([2H])Oc1ccc(/C=C/C(=O)/C=C(O)/C=C/c2ccc(OC([2H])([2H])[2H])c(OC([2H])([2H])[2H])c2)cc1OC([2H])([2H])[2H]	59%	17.6%	79.2%	72%	59.4%	67.2%	39.5%	65.8%	84%	52.5%	14.3%	10.7%	45.7%	39.2%	19.5%	32.6%	11.6%	52%	14.5%	87.4%
CCOC(=O)c1ccc2c(c1)c1c(C)c3cnccc3c(C)c1n2C	-17% (active)	0.0057% (active)	-91.3% (active)	-55.9% (active)	-83% (active)	-15.9% (active)	-24.3% (active)	-95.8% (active)	-42.2% (active)	-88.3% (active)	-64.9% (active)	-44.6% (active)	-45% (active)	-15% (active)	-45.1% (active)	-21.7% (active)	-99% (active)	-77.3% (active)	-62.2% (active)	-97.7% (active)
COc1ccc(Cn2cc(C(=O)N=Nc3c(O)[nH]c4ccc(Br)cc34)nn2)cc1	93.7%	88.1%	-89.9% (active)	108%	99.8%	94.1%	95.8%	104%	102%	111%	105%	88.5%	112%	97.3%	105%	99.8%	98.3%	97.2%	107%	115%
O=C(CNc1ncco1)Nc1ccc(S(=O)(=O)c2ccc(NC(=O)CNc3ncco3)cc2)cc1	115%	-6% (active)	-38.8% (active)	14.6%	-38.6% (active)	99.1%	49.7%	-15.4% (active)	10.3%	-28.8% (active)	-49.6% (active)	-93.2% (active)	42.1%	19.7%	-92.1% (active)	40.1%		-19.9% (active)	-81.8% (active)	58.1%
C=CCNc1ccc2c3c(cccc13)C(=O)N(CC=C)C2=O	102%	96.7%	111%	88.9%	99.7%	96.2%	106%	93.7%	114%	108%	97.4%	105%	90.4%	100%	103%	69.3%	88.9%	75.8%	92%	103%
C/C=C(/C)C(=O)O[C@@H]1CC(C)(C)CC2C34OC(=O)[C@@]21CC[C@@]3(C)[C@]1(C)CCC2C(C)(C)C(=O)CC[C@]2(C)C1C[C@@H]4O (some centres undefined)	77.9%	28.8%	85%	58.4%	76%	73.4%	78.4%	52.1%	64.6%	52.4%	38.4%	65.1%	64.1%	78.6%	46.9%	25.4%	27.8%	55.3%	33.5%	75.8%
